# Results filed as inconclusive are left out. A call without a number means that no potency is given here. The source made the active and inactive calls. Calls follow the shape of the dose curve; as a rule, active = well fitted curve in the direction sought with a large enough effect; inconclusive = small, poorly fitted or top-dose-only effect, or another doubt; inactive = no such curve, though single readings can be large; an effect the other way counts as inactive or inconclusive.
# How the values were obtained:
# [1] = qHTS for compounds that reverse cellular toxicity of Amyloid beta (A-beta) peptide in yeast: LOPAC Validation Assay (AID 720559)
# How it was run: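 Here, A-beta-toxic yeast grow with test compounds at 30 C for 48 hr before optical density at 600 nm is recorded; data are normalized against DMSO and the FeCl3-clioquinol control.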
# [2] = qHTS for Activators of Parkin Expression: LOPAC Validation Assay (NLuc Reporter) (AID 720572)
# How it was run: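 Parkin promoter-driven FLuc/NLuc neuronal reporter cells; 24 h plating, 7-pt dose response, 24 h at 37 C/5% CO2; FLuc then NanoLuc reagent, 10 min each, luminescence; DMSO/positive control normalized.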
# [3] = target: Arylsulfatase A (Homo sapiens) (UniProt P15289); assay: qHTS screen for enhancers of Arylsulfatase A (ASA1): LOPAC Validation Assay (AID 720538)
# How it was run: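 Cell-based enhancement test: residual ASA activity in SV40-transformed I179S patient fibroblasts is measured by pNCS turnover (0.5mM final, 14h, room temperature) following 48h compound incubation; higher fluorescence indicates activation.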
# Chain of Arylsulfatase A (Homo sapiens) (P15289 whole entry, looked up): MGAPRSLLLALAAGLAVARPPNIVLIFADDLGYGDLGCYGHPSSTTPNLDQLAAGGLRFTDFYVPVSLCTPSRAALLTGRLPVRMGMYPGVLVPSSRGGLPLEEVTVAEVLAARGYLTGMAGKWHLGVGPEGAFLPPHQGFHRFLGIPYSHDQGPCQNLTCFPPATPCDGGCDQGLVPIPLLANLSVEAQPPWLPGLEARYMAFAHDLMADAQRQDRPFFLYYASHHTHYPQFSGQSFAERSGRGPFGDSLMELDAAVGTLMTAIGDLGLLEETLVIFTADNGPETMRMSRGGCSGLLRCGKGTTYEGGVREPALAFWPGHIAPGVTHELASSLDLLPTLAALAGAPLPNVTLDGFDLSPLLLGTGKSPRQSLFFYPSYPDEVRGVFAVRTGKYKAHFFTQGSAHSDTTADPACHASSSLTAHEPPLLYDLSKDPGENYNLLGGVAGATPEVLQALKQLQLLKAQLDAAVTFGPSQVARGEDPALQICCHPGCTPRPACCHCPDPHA
SMILES,outcome [1],Potency [2],Potency [3]
O=C(CCNNC(=O)c1ccncc1)NCc1ccccc1,inactive,inactive,
CC(=O)Oc1cc(C(C)C)c(OCCN(C)C)cc1C,,inactive,inactive
CC(C)(C)NCC(O)c1cc(O)cc(O)c1 (stereo unspecified),,inactive,inactive
CCc1cccc(N(C)C(N)=Nc2cccc3ccccc23)c1,,inactive,inactive
CCN(Cc1ccncc1)C(=O)C(CO)c1ccccc1 (stereo unspecified),,inactive,
O=C1CC2(CCCC2)CC(=O)N1CCCCN1CCN(c2ncccn2)CC1,inactive,inactive,
NS(=O)(=O)c1cc2c(cc1Cl)NC(C1CC3C=CC1C3)NS2(=O)=O (stereo unspecified),inactive,inactive,inactive
NC(=O)c1ncn([C@@H]2O[C@H](CO)[C@@H](O)[C@H]2O)c1O,,inactive,
CO[C@@]1(NC(=O)CSCC#N)C(=O)N2C(C(=O)O)=C(CSc3nnnn3C)CS[C@@H]21,,inactive,
Cc1nc2sccn2c(=O)c1CCN1CCC(=C(c2ccc(F)cc2)c2ccc(F)cc2)CC1,,inactive,
NC1=NCC2c3ccccc3Cc3ccccc3N12 (stereo unspecified),inactive,inactive,
COC(=O)[C@@H](N)Cc1ccc(O)c(O)c1,,inactive,
NC(N)=N/N=C/c1c(Cl)cccc1Cl,inactive,inactive,
CCCN1C[C@H](CSC)C[C@@H]2c3cccc4[nH]cc(c34)C[C@H]21,inactive,inactive,inactive
CCCCCCCC/C=C\CCCCCCCC(=O)NCc1ccc(O)c(OC)c1,inactive,,
